From PubChem BioAssay AID1159506 (National Center for Advancing Translational Sciences (NCATS), 2015) come the findings set out here.

The full ranking holds about 59,000 sequences; the median of the read-out is about -0.00055, and the lowest 2% start at about -2. Shown is part of a subset that was picked to be rich in the lowest values.

The experiment in a line: Identification of proteins required for the processing of the EWS-FLI1 nascent transcript.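 Further: robust z of luciferase light less the median z of siRNAs with the same seed.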 As to conditions: TC32 Ewing sarcoma NR0B1-luc vs CMV-luc (EWS-FLI1 target promoter against control promoter), 48 h; screened at 20 nM (by protocol). On the procedure:
Ewing sarcoma (ES) cells depend on the EWS-FLI1 fusion transcription factor for cell survival. Using an assay of EWS-FLI1 activity and genome-wide siRNA screening we have identified proteins required for the processing of the EWS-FLI1 nascent transcript. Parallel genome-wide siRNA-mediated RNAi screens were conducted in Ewing sarcoma TC32 cell lines expressing a luciferase (luc) reporter protein driven by either the promoter of the EWS-FLI1 target gene NR0B1 (TC32-NR0B1-luc) or the CMV promoter (TC32-CMV-luc). Luciferase activity was assessed 48 hours post siRNA-transfection.
Twenty microl of serum-free media containing Lipofectamine RNAiMax (0.05 microl) was added to wells containing siRNA (0.8 pmol). Lipid and siRNA were allowed to complex for 45 min at ambient temperature before addition of 600 cells in RPMI-1640, 20% FBS to yield final transfection mixtures containing 20 nM siRNA in RPMI-1640, 10% FBS. Luciferase expression was measured using OneGlo (Promega, Madison, WI). The genome-wide screening campaign was conducted using Ambion's human genome library version 4.1 (Ambion, Austin TX). This library targets approximately 21000 human genes, three siRNAs per gene. Each siRNA is arrayed in an individual well of a 384-well plate. Parallel transfections were conducted in TC32-NR0B1-luc and TC32-CMV-luc cell lines and luciferase expression (OneGlo, Promega) was assayed 48 h later on a PerkinElmer Envision 2104 Multilabel plate reader (PerkinElmer, Waltham, MA). Qiagen's AllStars Negative control was incorporated on all screening plates for normalization (16 wells per plate). Qiagen, Germantown, MDsiGL4 was incorporated as a positive transfection control (16 wells per plate) on all plates. […] The raw luciferase data for the NR0B1- and CMV-luc screens were normalized and z-score-MAD transformed using standard methods (Chung et al., 2008). The miRNA-like seed sequence of every siRNA was determined and the median z-score for all siRNA sequences with the same seed sequence was calculated. This z-score was subtracted from the z-score associated with each siRNA with that seed sequence to generate a seed-adjusted z-score value (Z) that was used when the results for the three siRNAs corresponding to each gene were compared (Marine et al., 2012)
For the sequence UUAAUGAACACAAGCAUGU against RPL23AP14, the seed-corrected z-score amounted to 0.756.

Sequence UAUCCAACUAUCUAAACUG against TMEM184C came in with a seed-corrected z-score of -16.9.

In the case of UCGGUGUAAGGUGUCCAUG against POU2AF1, the seed-corrected z-score was -0.0736.

Regarding UGUCUUCUCAUGCAGUUUC against ACSF2, the seed-corrected z-score was -0.5.

As for UUACUGUCCAGAGCACUGA against SMARCD3, the seed-corrected z-score was -0.925.

As to AAUCUCUCGGUUUCGAUUC against HYKK, the seed-corrected z-score is 1.15.

UAAGAUACUAUGGGAAAUA against C20orf166-AS1 came in with a seed-corrected z-score of -2.11.

In the case of UACAAGUCAAGCUCUCACA against LOC727799, the seed-corrected z-score turned out to be -0.236.

Consider AAAUCGACUACUGAGAACC against CUL9, for which the seed-corrected z-score came out at 0.396.

Regarding UUGCGAACAUUGCCUGUGC against MEP1A, the seed-corrected z-score was found to be 0.216.

Sequence AGAAGGAACAUGCGUGCAG against TTC34 yielded a seed-corrected z-score of 1.38.

Turning to UUUCGGUACUCGGUUAACC against EIF3FP3, the seed-corrected z-score was 0.962.

On to UAUGGUGUAAGUUUUCGGG against FARSB, for which the seed-corrected z-score is 0.451.

AAACGUACAUGAUGGGAGC against GPR155: the seed-corrected z-score stood at -0.807.

For UGGUAGUUCACGUUGAGCC against CASKIN2, the seed-corrected z-score was -2.53.

In the case of UAUGUUUCUCGUCUCAACA against DNM1P49, the seed-corrected z-score is -0.258.

Regarding UAAGAAAUGACGUGUGCUG against PTGDR2, the seed-corrected z-score is 0.0522.

In turn, UGCAGUUUGACGGUGCCUC against TMEM204 showed a seed-corrected z-score of -0.467.

On to UUUCCUCUUAGUCAACUUC against CHIC1, for which the seed-corrected z-score was -0.602.

Consider UAACAUACACUAGAUCGCC against FOLH1, for which the seed-corrected z-score was -3.06.

Regarding AGUUGUCCAAUGCAGAUGU against ZDHHC24, the seed-corrected z-score was found to be -0.264.

With UUCUCGAUGCUUGUGGUUU against DMBX1, the seed-corrected z-score is -0.553.

With UGACGUACAGGUUAGCAUC against ELAVL3, the seed-corrected z-score is 0.583.

UAAUCGAAAAACUUCAAUG against CLN5 yielded a seed-corrected z-score of -0.147.

Turning to UUGUCUUCCUCCAUUGUCG against TSGA10IP, the seed-corrected z-score is -0.628.

The sequence UUUUUGGUCACCGGUUGCC against GRK5 returned a seed-corrected z-score of -0.48.

Regarding UACAGCUAAACUGUACAGC against ORC6, the seed-corrected z-score is -2.09.

Regarding UGAAAUACGGAUGACAUUC against AKR1C3, the seed-corrected z-score is -1.21.

UAUUCUUCAUUGGUAUCCC against TMEM27 yielded a seed-corrected z-score of -0.429.

Take UGUUCUAUGAGGCAAGAUG against ZGRF1: the seed-corrected z-score is 0.286.

For the sequence UAUUUGUAGCCCAAGAAGG against YIF1B, the seed-corrected z-score was 0.101.

As to UGCUUAGCUUCUUUAACCC against PLIN2, the seed-corrected z-score was 0.638.

The sequence UCUUUGACAAUAUCAACAG against UBE3D came in with a seed-corrected z-score of -0.267.

With UUCAGAGUAAUGUCGACAU against RPL9, the seed-corrected z-score was determined as -0.525.

Sequence UUCUCAUCACUUGUAGCCU against ANKRD36C yielded a seed-corrected z-score of 0.48.

On to UCCAUUUCAGGAGCUACGC against OTULIN, for which the seed-corrected z-score is -2.32.

In turn, UCAAACACCAGGGUGAGGG against CDK18 yielded a seed-corrected z-score of -0.15.

In the case of UUCCUUACCAUCAGGCAAG against DAP3, the seed-corrected z-score is 0.589.

Sequence UAUUGUUCUUGUCCUUUUG against TERF1 had a seed-corrected z-score of -0.319.

AAACUAGUAACUCCUCGUC against PRDM8: the seed-corrected z-score is -2.41.

With AAUGAGGCAGGCAUGUUGG against PNMT, the seed-corrected z-score was 1.18.

UCAAUUAUUCCUCUCCGUC against HEY1 yielded a seed-corrected z-score of -0.248.

UUCUGGAGUAGCAAGCUAC against POLR2D gave a seed-corrected z-score of -2.24.

UUGGAGUUCAGGAUCCUCU against MYO19 yielded a seed-corrected z-score of 0.563.

As to AUCUGGACCACUAUUUCUU against RSPH9, the seed-corrected z-score was 0.909.

Take UGAUUUUCUGCACAAGUCC against NELL2: the seed-corrected z-score is 0.658.

UGACGUGAUAGCUUGAACC against EXPH5: the seed-corrected z-score was 0.908.

Sequence UGUCUAACAAAUGUGGAGC against ZNF548 displayed a seed-corrected z-score of 0.841.

Sequence AAGCAUGUUGGUAACCUCG against PLA2G3 displayed a seed-corrected z-score of -2.04.

In turn, UUAACAUGCAAGAAAUGUC against SPO11 gave a seed-corrected z-score of 2.19.

For the sequence AUCACGUUUAUGUCCAUUG against BMPER, the seed-corrected z-score is -0.464.

Sequence UUCGAUGAACUUCUUUUGC against BROX showed a seed-corrected z-score of 1.04.

For the sequence UUUGCCUCUUUCCUCAACC against ZBTB16, the seed-corrected z-score was -2.32.

For ACAGUUCUCGCAGUACUGG against GPANK1, the seed-corrected z-score is -0.197.

UUCUGGAUAACAAAGUCAC against PCDH1 yielded a seed-corrected z-score of 0.112.

AAAGGUAGAAAGAAGGACU against ZDHHC8P1 gave a seed-corrected z-score of -0.722.

In turn, UUUCUUCCCAGGUGUCUUG against PTHLH came in with a seed-corrected z-score of -2.12.

Sequence UUUGUUGACUGCUUGACUG against METAP1D displayed a seed-corrected z-score of 0.33.

UUUCUUACACCAUGAGACG against INTS4: the seed-corrected z-score is -0.309.

In turn, UUUCGAGUUUCAAUGCUCC against SEC31A registered a seed-corrected z-score of 0.675.

UAAACAGUGAUUGCACCAC against ZNF497: the seed-corrected z-score is -1.22.

Regarding UAAGAUUGGAGAGAUUGCC against SLC10A4, the seed-corrected z-score was determined as 0.287.

As to UGAGUUGCAGUCCUCCACG against C9orf173, the seed-corrected z-score was -2.17.

As for AUAGAUCCUAAAGAACUGG against GPR141, the seed-corrected z-score was -0.531.

As for UUUUUCUUCACAGGUGUUU against HIST1H1D, the seed-corrected z-score was -0.582.

UCCAGUUGUACUUCUUGCC against GFOD1 showed a seed-corrected z-score of -3.99.
